# Test results from PubChem BioAssay.
# Results filed as inconclusive are left out. Calls of active or inactive are those of the source. Unless noted, the rule behind the calls is not given here. Peptide text beside a SMILES is read from it.
# Experiments:
# [1] = viability loss in pontine glioma line – cell-based, SU-DIPG-XIII, MIPE4.0, CellTiter-Glo, qHTS, dose response (AID 1347061; cut-off not given, nearly all actives have AC50 up to about 37 µM;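 note: cells exposed to compound for 48 hours before readout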); settings: CellTiter-Glo ATP luminescence
# [2] = growth inhibition of DIPG cells – cell-based, MIPE4.0 library, CellTiter-Glo luminescence, qHTS (AID 1347066; cut-off not given, nearly all actives have AC50 up to about 30 µM;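 note: cells exposed to compound for 48 hours before readout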); settings: SU-DIPG-VI viability, CellTiter-Glo ATP luminescence
# [3] = tested on: Aerobactin synthetase IucA (Klebsiella pneumoniae); experiment: inhibition of K. pneumoniae IucA enzyme – biochemical, Tocris library, absorbance (AID 1345561); settings: purified IucA enzyme assay, absorbance (OD) read-out; stronger effect = lower value;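 tested at 8 µM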;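 note: 100% = enzyme without compound and 0% = no enzyme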
# [4] = compounds altering viability of human ES cells (AID 493140); settings: human embryonic stem cell survival screen; stronger effect = higher value;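 note: cells exposed to compounds for four days before counting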
# [5] = viability loss in pontine glioma line – cell-based, SU-DIPG-XVII, MIPE5.0, CellTiter-Glo, qHTS, dose response (AID 1347060; cut-off not given, nearly all actives have AC50 up to about 26 µM;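 for AC50: cells exposed to compound for 48 hours before viability readout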); settings: CellTiter-Glo ATP luminescence
# [6] = viability loss in pontine glioma line – cell-based, SU-DIPG-XIII, MIPE5.0, CellTiter-Glo, qHTS, dose response (AID 1347064; cut-off not given, nearly all actives have AC50 up to about 23 µM); settings: CellTiter-Glo ATP luminescence
# [7] = growth inhibition of DIPG cells – cell-based, MIPE5.0 library, qHTS (AID 1347068; cut-off not given, nearly all actives have IC50 up to about 30 µM); settings: SU-DIPG-XXV viability
# [8] = viability loss in pontine glioma line – cell-based, JHH-DIPG-1, MIPE4.0, CellTiter-Glo, qHTS, dose response (AID 1347062; cut-off not given, nearly all actives have AC50 up to about 27 µM); settings: JHH-DIPG-1 viability, CellTiter-Glo ATP luminescence
# [9] = biological target: NAD(+) hydrolase SARM1 (Homo sapiens) (UniProt Q6SZW1); experiment: blocking NAD cleavage by SARM1 SAM-TIR – cell lysate, NAD-Glo luminescence (AID 1508614;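 active = compound whose remaining NAD level is above about 45 nM, limit read from the data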;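 note: higher remaining NAD means stronger inhibition of SARM1 NADase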); settings: SAM-TIR HEK293T lysate NADase, at 1 µM, stronger effect = higher value
# NAD(+) hydrolase SARM1 (Homo sapiens), sequence (Q6SZW1 whole entry, looked up): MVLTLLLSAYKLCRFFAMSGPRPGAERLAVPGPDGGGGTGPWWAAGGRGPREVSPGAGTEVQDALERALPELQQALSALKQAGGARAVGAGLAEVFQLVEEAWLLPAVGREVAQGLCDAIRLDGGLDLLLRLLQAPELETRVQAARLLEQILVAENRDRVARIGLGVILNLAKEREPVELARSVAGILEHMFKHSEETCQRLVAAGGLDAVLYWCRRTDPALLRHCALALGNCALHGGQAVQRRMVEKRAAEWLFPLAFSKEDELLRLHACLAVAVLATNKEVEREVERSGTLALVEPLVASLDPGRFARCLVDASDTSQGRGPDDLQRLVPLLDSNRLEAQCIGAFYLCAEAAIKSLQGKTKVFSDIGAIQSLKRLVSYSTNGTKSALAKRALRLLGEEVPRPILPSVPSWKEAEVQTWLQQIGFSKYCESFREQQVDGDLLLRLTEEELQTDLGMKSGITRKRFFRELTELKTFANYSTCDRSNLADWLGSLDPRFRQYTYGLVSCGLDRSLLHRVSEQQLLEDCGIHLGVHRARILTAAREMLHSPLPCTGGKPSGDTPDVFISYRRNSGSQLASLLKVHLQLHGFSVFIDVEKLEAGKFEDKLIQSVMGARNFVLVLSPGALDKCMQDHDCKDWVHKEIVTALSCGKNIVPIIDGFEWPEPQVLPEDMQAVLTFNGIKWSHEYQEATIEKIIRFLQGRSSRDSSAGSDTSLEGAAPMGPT
# [10] = viability loss in pontine glioma line – cell-based, SU-DIPG-IV, MIPE4.0, CellTiter-Glo, qHTS, dose response (AID 1347063; cut-off not given, nearly all actives have AC50 up to about 30 µM;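 note: compound exposure lasted 48 hours before the viability readout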); settings: CellTiter-Glo ATP luminescence
# [11] = biological target: ATP-dependent translocase ABCB1 (Homo sapiens) (UniProt P08183); experiment: P-glycoprotein substrate transport blockade – cell-based (AID 377; in the data active = fluorescence slope change above about 50%); settings: MDR1-expressing cells, fluorescent substrate accumulation slope; stronger effect = higher value; concentration not given here
# ATP-dependent translocase ABCB1 (Homo sapiens), sequence (P08183 whole entry, looked up): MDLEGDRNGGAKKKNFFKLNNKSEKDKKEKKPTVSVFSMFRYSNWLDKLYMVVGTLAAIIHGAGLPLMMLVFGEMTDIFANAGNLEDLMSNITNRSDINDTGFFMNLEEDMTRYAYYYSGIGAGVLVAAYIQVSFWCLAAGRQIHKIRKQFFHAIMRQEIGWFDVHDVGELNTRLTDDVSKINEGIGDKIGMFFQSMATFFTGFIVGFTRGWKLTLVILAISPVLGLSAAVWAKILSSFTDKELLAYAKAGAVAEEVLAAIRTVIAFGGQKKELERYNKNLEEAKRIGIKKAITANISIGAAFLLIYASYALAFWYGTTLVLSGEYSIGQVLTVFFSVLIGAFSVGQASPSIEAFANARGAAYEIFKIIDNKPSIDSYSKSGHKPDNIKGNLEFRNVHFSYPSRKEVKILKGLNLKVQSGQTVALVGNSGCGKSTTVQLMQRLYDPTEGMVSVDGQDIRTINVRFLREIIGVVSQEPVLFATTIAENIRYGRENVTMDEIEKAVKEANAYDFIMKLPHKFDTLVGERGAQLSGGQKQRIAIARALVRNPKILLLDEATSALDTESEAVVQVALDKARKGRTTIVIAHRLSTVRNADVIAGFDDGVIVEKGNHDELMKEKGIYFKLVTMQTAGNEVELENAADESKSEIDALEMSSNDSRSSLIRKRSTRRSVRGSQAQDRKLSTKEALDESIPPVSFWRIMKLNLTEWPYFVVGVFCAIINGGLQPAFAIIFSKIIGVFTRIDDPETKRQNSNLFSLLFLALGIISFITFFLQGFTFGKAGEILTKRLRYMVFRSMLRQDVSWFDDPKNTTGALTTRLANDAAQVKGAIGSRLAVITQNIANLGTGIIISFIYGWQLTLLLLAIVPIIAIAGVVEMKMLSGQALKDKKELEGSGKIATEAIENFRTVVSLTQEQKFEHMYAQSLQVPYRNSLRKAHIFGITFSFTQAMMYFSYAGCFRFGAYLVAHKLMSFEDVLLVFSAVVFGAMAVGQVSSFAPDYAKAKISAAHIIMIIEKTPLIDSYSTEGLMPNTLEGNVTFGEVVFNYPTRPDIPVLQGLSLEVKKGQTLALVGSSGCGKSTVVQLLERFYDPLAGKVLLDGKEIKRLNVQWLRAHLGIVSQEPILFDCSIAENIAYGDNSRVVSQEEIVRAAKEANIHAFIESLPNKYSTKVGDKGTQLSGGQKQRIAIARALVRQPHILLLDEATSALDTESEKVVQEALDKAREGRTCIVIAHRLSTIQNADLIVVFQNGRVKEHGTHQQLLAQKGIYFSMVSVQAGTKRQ
# [12] = JHH-DIPG-1 glioma cell viability, MIPE5.0 library, CellTiter-Glo luminescence, qHTS (AID 1347067; cut-off not given, nearly all actives have AC50 up to about 26 µM;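 note: cells exposed to compound for 48 hours before readout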); settings: JHH-DIPG-1 glioma viability, CellTiter-Glo ATP luminescence
# [13] = growth inhibition, single agent or in combination, cell-based, chromothripsis tumors, cisplatin or BGB combos (AID 1671449; in the data active = inhibition above about 80%;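 note: cells exposed for 96 hours; 0% = vehicle DMSO and 100% = killing by high DMSO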); settings: LFS_MB_P medulloblastoma cells
# [14] = growth inhibition, single agent and combos, cell-based, chromothripsis tumors, cisplatin or BGB combos (AID 1671450; in the data active = inhibition above about 80%;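 note: cells exposed to compound for four days; 0% = vehicle DMSO and 100% = cell killing by high DMSO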); settings: HDN33 neuroblastoma cells, stronger effect = higher value
# [15] = growth inhibition, single agents and combos, ICB984, cell-based, cisplatin or BGB combos, synergistic combos for chromothripsis tumors (AID 1671451); settings: ICB984 medulloblastoma cells, drug combinations, stronger effect = higher value;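 note: cells exposed for 96 hours before readout; 0% = vehicle DMSO and 100% = killing by high DMSO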
# [16] = growth inhibition, single agents and combos, HTB85, cell-based, BGB or cisplatin IC20 combos, synergistic combos for chromothripsis tumors (AID 1671453; in the data active = inhibition above about 80%;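 note: cells exposed for 96 hours before readout; 0% = vehicle DMSO and 100% = high DMSO killing control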); settings: HTB85 osteosarcoma cells, drug combinations, stronger effect = higher value
# [17] = growth inhibition, MDA-MB-436, cell-based, BGB or cisplatin combos, synergistic combos for chromothripsis tumors (AID 1671458); settings: MDA-MB-436 breast carcinoma growth inhibition, drug combinations, stronger effect = higher value;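 note: cells exposed for 96 hours; 0% = vehicle DMSO and 100% = killing by high DMSO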
# [18] = BT084 cell growth, single and combined drugs, ICGC_MB145, cisplatin and BGB IC40 combos (AID 1671461; in the data active = inhibition above about 80%;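 note: cells exposed to drugs for 96 hours; 0% = vehicle DMSO and 100% = high DMSO full killing control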); settings: BT084 medulloblastoma cells, drug combinations, stronger effect = higher value
# [19] = RCMB18 cell growth, single agent and combined, cisplatin and BGB IC40 combos (AID 1671462; in the data active = inhibition above about 80%;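 note: cells exposed to compound for four days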); settings: RCMB18 medulloblastoma cells, stronger effect = higher value
# [20] = CRL1545 cell growth, single agent and combined, cisplatin and BGB IC20 combos (AID 1671464; in the data active = inhibition above about 80%;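 note: cells exposed to compound for 96 hours before readout; 0% = vehicle DMSO and 100% = high DMSO killing control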); settings: CRL1545 osteosarcoma cells, stronger effect = higher value
# [21] = measured here: with BGB IC20 combination, at 0.5 µM
# [22] = measured here: with cisplatin IC20 combination, at 0.5 µM
structure (smiles),measurement,setting,value
COc1ccc(-c2cc(=O)c3c(O)cc(O)cc3o2)cc1O,AC50,[1],11.8 µM (active)
same,AC50,[2],10.5 µM (active)
NC(N)=NC(N)=Nc1ccccc1,remaining activity,[3],119% (inactive)
c1ccc2c(Cc3c[nH]c4ccccc34)c[nH]c2c1,survival,[4],89.8 (inactive)
same,outcome,[5],inactive
same,outcome,[6],inactive
same,outcome,[2],inactive
same,outcome,[7],inactive
COc1ccc2cc1Oc1ccc(cc1)C[C@H]1c3cc(c(OC)cc3CCN1C)Oc1c(OC)c(OC)cc3c1[C@H](C2)N(C)CC3,survival,[4],1.58 (inactive)
CC1=C(/C=C/C(C)=C/C=C/C(C)=C/C=C/C=C(C)/C=C/C=C(C)/C=C/C2=C(C)CCCC2(C)C)C(C)(C)CCC1,outcome,[1],inactive
same,outcome,[8],inactive
same,outcome,[2],inactive
same,outcome,[7],inactive
same,remaining NAD,[9],10 nM (inactive)
COc1ccc(-c2coc3cc(O)cc(O)c3c2=O)cc1,AC50,[5],26.3 µM (active)
same,outcome,[8],inactive
same,outcome,[2],inactive
O=C(O)/C=C/c1ccc(O)c(O)c1,AC50,[10],20.9 µM (active)
CCC(c1ccc(O)cc1)C(CC)c1ccc(O)cc1 (configuration not stated),fluorescence slope change,[11],18% (inactive)
same,survival,[4],2.75 (inactive)
same,outcome,[5],inactive
same,outcome,[8],inactive
same,outcome,[6],inactive
same,outcome,[7],inactive
O=c1c(O)c(-c2ccc(O)cc2O)oc2cc(O)cc(O)c12,outcome,[5],inactive
same,outcome,[1],inactive
same,outcome,[8],inactive
same,outcome,[10],inactive
same,outcome,[6],inactive
same,outcome,[2],inactive
same,outcome,[12],inactive
same,outcome,[7],inactive
CCn1nc(C(=O)O)c(=O)c2cc3c(cc21)OCO3,fluorescence slope change,[11],14.5% (inactive)
same,survival,[4],2.42 (inactive)
same,remaining NAD,[9],10 nM (inactive)
same,inhibition,"[13]; at 0.5 µM, stronger effect = higher value",-4.36% (inactive)
same,inhibition,"[13]; measured here: combination with BGB IC20, at 0.005 µM",-22%
same,inhibition,"[13]; measured here: combination with BGB IC40, at 0.005 µM",-16.5%
same,inhibition,"[13]; measured here: combination with BGB IC40, at 0.05 µM",-12.9%
same,inhibition,"[13]; measured here: combination with cisplatin, at 0.5 µM, stronger effect = higher value",-13.6%
same,inhibition,"[13]; measured here: combination with cisplatin, at 5 µM, stronger effect = higher value",-41.5%
same,inhibition,"[14]; BGB combo, at 5 µM",-23.8%
same,inhibition,[14]; at 0.5 µM,-7.41% (inactive)
same,inhibition,"[14]; cisplatin combo, at 5 µM",-10.5%
same,inhibition,[14]; [21],-15.2%
same,inhibition,[14]; [22],-1.32%
same,inhibition,"[14]; single agent, at 5 µM",-41.5%
same,inhibition,"[15]; BGB IC20 combo, at 0.005 µM",-15.8%
same,inhibition,"[15]; BGB IC40 combo, at 0.005 µM",-16.7%
same,inhibition,"[15]; BGB IC40 combo, at 0.05 µM",-9.96%
same,inhibition,[15]; at 0.5 µM,-5.52% (inactive)
same,inhibition,"[15]; cisplatin combo, at 0.05 µM",-9.96%
same,inhibition,"[15]; cisplatin combo, at 0.5 µM",-1.52%
same,inhibition,"[15]; cisplatin combo, at 5 µM",-43.4%
same,inhibition,"[15]; measured here: 5 uM single agent, at 5 µM",-20.7%
same,inhibition,[16]; at 0.5 µM,-28.8% (inactive)
same,inhibition,"[16]; measured here: with BGB IC20, at 0.5 µM",-63%
same,inhibition,"[16]; measured here: with BGB IC20, at 5 µM",5.32%
same,inhibition,"[16]; measured here: with cisplatin IC20, at 0.5 µM",-29.8%
same,inhibition,"[16]; measured here: with cisplatin IC20, at 5 µM",-12.6%
same,inhibition,"[16]; single agent, at 5 µM",-6.73%
same,inhibition,[17]; at 0.5 µM,-10.8% (inactive)
same,inhibition,"[17]; measured here: BGB combination, at 0.5 µM",-3.35%
same,inhibition,"[17]; measured here: BGB combination, at 5 µM",-16.6%
same,inhibition,"[17]; measured here: cisplatin combination, at 0.5 µM",-23.3%
same,inhibition,"[17]; measured here: cisplatin combination, at 5 µM",-13.2%
same,inhibition,[18]; at 0.5 µM,-21.7% (inactive)
same,inhibition,"[18]; cisplatin combination, at 0.5 µM",-15.5%
same,inhibition,"[18]; cisplatin combination, at 5 µM",-34.6%
same,inhibition,"[18]; measured here: BGB IC40 combination 0.05 uM, at 0.05 µM",-12.7%
same,inhibition,"[18]; single agent, at 5 µM",-10.2%
same,inhibition,[19]; at 0.5 µM,-22.9% (inactive)
same,inhibition,"[19]; cisplatin combo, at 5 µM",-5.51%
same,inhibition,"[19]; measured here: BGB IC40 combination, at 0.05 µM",-14.3%
same,inhibition,"[19]; measured here: combination with cisplatin, at 0.5 µM",-7.95%
same,inhibition,"[19]; single agent, at 5 µM",-10.2%
same,inhibition,[20]; at 0.5 µM,-33.4% (inactive)
same,inhibition,[20]; [21],-23%
same,inhibition,[20]; [22],-38.6%
same,inhibition,"[20]; single agent, at 0.05 µM",5.27%
same,inhibition,"[20]; single agent, at 5 µM",10.4%
CC(=O)N[C@@H](CC(=O)O)C(=O)N[C@@H](CCC(=O)O)C(=O)O (Ac-Asp-Glu-OH),survival,[4],16.7 (inactive)
same,remaining activity,[3],82.4% (inactive)
O=c1cc(-c2ccccc2)oc2cc(O)cc(O)c12,survival,[4],11.8 (inactive)
same,outcome,[1],inactive
same,outcome,[8],inactive
same,outcome,[10],inactive
same,outcome,[2],inactive
same,outcome,[12],inactive
C1CCc2nnnn2CC1,fluorescence slope change,[11],136% (active)
same,survival,[4],27.4 (inactive)
same,remaining activity,[3],117% (inactive)
same,remaining NAD,[9],10 nM (inactive)
COc1cc(/C=C/C(=O)O)ccc1O,outcome,[1],inactive
same,outcome,[8],inactive
same,outcome,[10],inactive
same,outcome,[2],inactive
